# Data as given in ChEMBL document CHEMBL1157539, “Thousands of chemical starting points for antimalarial lead identification” (Nature, 2010).
# “And” between values parts separate entries of the source, which are not always exact repeats. Equal entries are not always repeated. The full ranking holds about 13,000 compounds; the median of “IFI” is about 4, and the highest 2% start at about 17. The full list was thinned out, with the highest values kept by preference.
# Experiment: GSK_TCMDC: Inhibition Frequency Index (IFI). The number of non-kinase HTS assays where a compound showed > 50 % inhibition, expressed as a percentage of the number of such assays in which the compound was tested
# Type: functional
row,SMILES,IFI
1,COc1ccc(CC(Cc2ccc(OC)cc2)NCC(O)c2cccc(Cl)c2)cc1 (centres undefined),4.86%
2,NCC1CCCN1Cc1cccc(-c2cccc(-c3nc4cc(F)ccc4[nH]3)c2)c1 (centres undefined),5%
3,Cc1cc(N[C@@H](Cc2ccccc2)C(=O)NCCCOC(C)C)nc(NCCc2ccc(F)cc2)n1,2.44%
4,CCN(CCNS(C)(=O)=O)c1ccc(N)c(C)c1,7.32%
5,CC(C)N1CCC(N(Cc2ccc(-c3ccc(Cl)cc3)cc2)C(=O)Cn2c(CCc3cccc(F)c3F)nc(=O)c3ccccc32)CC1,7.8%
6,CS(=O)(=O)c1ccc2c(c1)CCN(CCC1CCC(NC(=O)c3cc4cccc(Br)c4[nH]3)CC1)CC2 (centres undefined),7.59%
7,C[C@H](Cc1ccc(OCCNC[C@H](O)c2cccc(Cl)c2)cc1)NC[C@H](O)c1ccc(Cl)c(Cl)c1,11.4%
8,O=S(=O)(Nc1cccc(CCN2CCCCC2CCN2CCCC2)c1)c1ccc(Oc2ccccc2)cc1 (centres undefined),17.5%
9,CCCCOc1c(CCNCCCCNCCc2cc(OC)c3ccccc3c2OCCCC)cc(OC)c2ccccc12,15%
10,COc1ccccc1CNc1ccnc(N2CC(Oc3ccc(F)cc3)C2)n1,4%
11,C=CCNC(CCCCC)c1ccc(OCCOc2ccc(C(CCCCC)NCC=C)cc2)cc1 (centres undefined),18.3%
12,NC(=O)CCC(NC(=O)CNC(=O)Nc1cccc(C(F)(F)F)c1)C(=O)O (centres undefined),19.9%
13,CCCCCCCNc1cc(C)nc2ccc(OC)cc12,7.3%
14,CC(C)c1ccc(OCCCON2C(=N)N=C(N)NC2(C)C)cc1,6.34%
15,c1cc(-c2ccc(CNC3CCOCC3)cc2)cc(-c2nc3ccccc3[nH]2)c1,0.97%
16,CCN(CC)CCN(Cc1ccc(-c2ccc(C(F)(F)F)cc2)cc1)C(=O)Cn1c(CCc2c(F)ccc(F)c2F)nc(=O)c2ccccc21,9.09%
17,Cc1ccccc1Nc1nc(Nc2ccccc2)c2ccccc2n1,3.65%
18,CN(C)c1ccc(OCCCCCCOc2ccccc2)cc1,0.72%
19,Cc1ccc(C)c(NC(=O)CC2C(=O)N(c3ccccc3)C(=S)N2Cc2ccco2)c1 (centres undefined),0.76%
20,O=C(N[C@@H](Cc1ccccc1)[C@H](O)CNCCC(F)(F)F)c1cccc(OCC2CC2)c1,6.1%
21,COc1ccc(CNCc2ccc(-c3ccc(-c4nc5cccc(C)c5[nH]4)cc3)cc2)cc1,13.1%
22,Cc1ccc(Nc2nc(C)cc(NC3CCCC3)n2)cc1,21.3%
23,Cc1cc(=O)c(-c2ccc(Oc3cccc(C(F)(F)F)c3)cc2)c(C)[nH]1,2.56% and 2.24%

row,SMILES,IFI
1,COc1cc2nccc(Nc3ccc(OCc4ccc(NC(C)=O)cc4)cc3)c2cc1OC,5.84%
2,CN(CCCCN)Cc1ccc(-c2ccc(Cl)cc2)cc1,4.44%
3,Cc1[nH]c(C)c(-c2ccc(OCc3cc(C(F)(F)F)cc(C(F)(F)F)c3)nc2)c(=O)c1Br,5.36%
4,CCC(C)c1ccc(NC(=O)C(C)c2ccc([N+](=O)[O-])cc2)cc1 (centres undefined),23.7%
5,CCCCN(CCCC)/C(=N/C(=N)NCc1ccc(Cl)c(Cl)c1)NCCCCCCN/C(=N\C(=N)NCc1ccc(Cl)c(Cl)c1)N(CCCC)CCCC,22.9%
6,COc1ccccc1CN1CCC(CNC(=O)c2cc(-c3ccc(N(C)C)cc3)cs2)C1 (centres undefined),13.7%
7,O=C(Nc1ccc(Cl)cc1)c1cc(Cl)cc2nc(C(F)(F)F)[nH]c12,27.1%
8,O=c1[nH]ccc2nc(N[C@@H]3CCNC3)nc(Nc3cc(Cl)cc(Cl)c3)c12,16.7%
9,Nc1ccc(-c2ccc3ccnc(N)c3c2)cc1,9.09%
10,Cc1cccc2nc(-c3cccc(-c4cccc(NC(=O)C(C)CN(C)C)c4)c3)[nH]c12 (centres undefined),3.6%
11,Cc1ccc(F)c(OCC2CCN(c3ncc(C(=O)NC4CC4)cc3Cl)CC2)c1,17.3%
12,c1ccc(CCNc2ccnc(Nc3ccc4[nH]nnc4c3)n2)cc1,3.23%
13,Clc1ccc(Cl)c2[nH]c(CNCCCNc3nc4ccccc4[nH]3)cc12,4.38%
14,CC(C)NCc1ccc(-c2ccc(NC(=O)c3cccc(C#N)c3)cc2)cc1,8.16%
15,COc1cc([N+](=O)[O-])ccc1NC(=O)c1cc(Cl)ccc1O,35.6%
16,Cc1[nH]c(C)c(-c2csc3ccccc23)c(=O)c1Cl,0%
17,O=c1[nH]ccc2nc(N[C@@H]3CCNC3)nc(Nc3cccc(S(=O)(=O)N4CCOCC4)c3)c12,18.2%
18,O=S(=O)(NCCN1CCCC1)c1ccc(-c2ccc(CNCc3ccccc3)cc2)cc1F,6.54%
19,CCC1CN2CCc3c([nH]c4ccccc34)[C@@H]2C[C@@H]1CC1NCCc2cc(OC)c(OC)cc21 (some centres undefined),8.33%
20,CCOc1cc2ncnc(Nc3ccc(OCc4c(Cl)cccc4Cl)c(OC)c3)c2cc1OCC,0%
21,O=C(/C=C/c1ccc(Cl)c(Cl)c1)NCC[C@@H]1C[C@H]1CCN1CCC(c2c[nH]c3ccccc23)CC1,12.3%
22,CC(C)COc1ccc(Cl)cc1Cc1ccc(-c2nc3ccc(Br)cc3[nH]2)o1,19.8%
23,COc1ccccc1C1CCN(C2CCC(NC(=O)/C=C/c3ccc4c(c3)OC(F)(F)O4)CC2)CC1 (centres undefined),9.84%

row,SMILES,IFI
1,CC(c1cccc(Nc2nccc(-c3c(-c4cccc(NC(=O)c5c(F)cccc5F)c4)nn4ccccc34)n2)c1)S(C)(=O)=O (centres undefined),6.31%
2,OCC1CCN(Cc2ccc(-c3ccc(-c4nc5cc(F)ccc5[nH]4)cc3)cc2)CC1,2.94%
3,Cc1ccc(-n2c(Sc3ncnc4sccc34)nnc2N2CCCC2)cc1,6.06%
4,COc1ccc(CNC2Cc3ccccc3C2)cc1-c1ccc(OC)c(S(=O)(=O)NCCN2CCCC2)c1,7.69%
5,NCC(NC(=O)c1ccc(-c2c[nH]c3ncccc23)s1)c1ccccc1 (centres undefined),16.1%
6,Cc1cc(=O)[nH]c(-n2nc(C)cc2NC(=O)CC(c2ccccc2)c2ccccc2)n1,10.4%
7,CN1CCN(CCNc2c3ccccc3nc3c2ccc2ccccc23)CC1,6.99%
8,CCN(CC)CCN(Cc1ccc(-c2ccc(C(F)(F)F)cc2)cc1)C(=O)Cn1c(CCc2cccc(F)c2F)nc(=O)c2ccccc21,8.39%
9,c1ccc2oc(-c3cc4ccncc4cc3OC3CCNCC3)cc2c1,8.77%
10,CNC(=O)c1cnc(Nc2ccc(N3CCN(C)CC3)cc2)nc1Nc1cccc(OC)c1,4.48%
11,CC(C)(C(=O)Nc1ccc(C2CCC(NCC3CC3)CC2)c(Cl)c1)c1ccc(C(F)(F)F)cc1 (centres undefined),25%
12,Cc1cc(N[C@@H](Cc2ccccc2)C(=O)NCc2cccc(F)c2)nc(NCCCOC(C)C)n1,18.2%
13,CCOc1ccc2nc3cc(NC(=O)c4ccco4)ccc3c(N)c2c1,20.5%
14,COc1ccc(CCNC(C)Cc2ccc(C(=O)Nc3ccc(CC(C)NCCc4cccc(Cl)c4)cc3)cc2)cc1 (centres undefined),9.86%
15,CC(C)COc1ccc(Cl)cc1Cc1ccc(-c2nc3c(F)cccc3[nH]2)o1,15.5%
16,CCN(CC)CCOc1ccc(C(O)(C#CC(O)(c2ccc(OCCN(CC)CC)cc2)c2ccc([N+](=O)[O-])cc2)c2ccc([N+](=O)[O-])cc2)cc1 (centres undefined),5.84%
17,Cc1ccoc1C(=O)Nc1cccc(-c2cccc(-c3nc4cc(C(F)(F)F)ccc4[nH]3)c2)c1,6.48%
18,Cc1[nH]cnc1CSCCN/C(=N\C#N)NCCCCCCCCN/C(=N/C#N)NCCSCc1nc[nH]c1C,1.49%
19,CC(CN1CCN(C)CC1)C(=O)Nc1ccc(-c2cccc(-c3nc4cc(F)ccc4[nH]3)c2)cc1 (centres undefined),2.78%
20,CCn1c(-c2nonc2N)nc2c(-c3cccc(NC(=O)Nc4ccccc4OC)c3)ncc(OCCCN)c21,20.5%
21,Fc1ccc2[nH]c3c(NCCN4CCCCC4)ncnc3c2c1,1.4%
22,CCN(CC)CCCC(C)N/C(=N\c1ccccc1Br)Nc1ccc(C#N)cc1O (centres undefined),0%
23,COc1ccc(CCN(C)CCOc2ccc(NC(=O)c3cccc4cc5ccccc5nc34)cc2)cc1OC,6.67%

row,SMILES,IFI
1,COc1cccc2c(NN=Cc3cccc(F)c3)ccnc12,2.99%
2,CS(=O)(=O)NCCCNCc1ccc(-c2ccc(-c3nc4cc(F)ccc4[nH]3)cc2)cc1,5.94%
3,Nc1nc(Nc2cccc(O)c2)nc2ccccc12,5.04%
4,CCN(CC)CCCC(C)Nc1c(-c2ccc(OC)cc2)cnc2ccccc12 (centres undefined),0%
5,CCCCCCCN1CC[C@@H](CCCc2ccnc3ccc(OCCCCN/C(N)=N/O)cc23)[C@@H](CC)C1,9.66%
6,C#Cc1cccc(NC(=O)[C@H](CC2CCCCC2)Nc2ccc(C#N)c3ccccc23)c1,3.77%
7,Cc1[nH]c(C)c(-c2ccc(CCc3ccc(N)cc3)cc2)c(=O)c1Cl,1.89%
8,OC(CNc1ccnc(Nc2cccc(Cl)c2)n1)c1ccccc1C(F)(F)F (centres undefined),20.4%
9,CCOc1c(CCNCCCCNCCc2ccc3ccccc3c2OCC)ccc2ccccc12,18.4%
10,CCCCc1cc(O)c2c(c1)OC(C)(C)C=C2C1=CCN(Cc2ccccc2)CC1,1.43%
11,CC(NCCc1cccc(Cl)c1)C(O)c1ccc(OCCCCCCOc2ccc(C(O)C(C)NCCc3cccc(Cl)c3)cc2)cc1 (centres undefined),13%
12,CCc1c(CCNCCCCCCNC(C)Cc2ccc3c(c2CC)OCO3)ccc(OC)c1OC (centres undefined),10.7%
13,CN1CCN(CC(=O)Nc2cccc(-c3cccc(-c4nc5ccccc5[nH]4)c3)c2)CC1,1.8%
14,NC1CCCN(Cc2cccc(-c3ccc(-c4nc5cc(C(F)(F)F)ccc5[nH]4)cc3)c2)C1 (centres undefined),5.63%
15,Fc1ccc(NC(S)=NN=Cc2ccccn2)cc1,7.48%
16,CC(C)C[C@H](NC(=O)c1cc2ccccc2s1)C(=O)N[C@H]1CCN(Cc2ccc(OC[C@@H]3CCCN3C)c(Cl)c2)C1,6.67%
17,NS(=O)(=O)c1cccc(Nc2nc(N[C@@H]3CCNC3)nc3cc[nH]c(=O)c23)c1,18.2%
18,CNc1ccc(CNCc2cccc(-c3ccc(-c4nc5cc(C(F)(F)F)ccc5[nH]4)cc3)c2)cc1,18.8%
19,c1cc(CN2CCCCC2)cc(-c2ccc(-c3nc4ccccc4[nH]3)s2)c1,2.86%
20,CCn1c(-c2nonc2N)nc2c(-c3cccc(NC(=O)Nc4cccc(C(F)(F)F)c4)c3)ncc(OCCCN)c21,14.6%
